# ALR H2O2 inh – inhibitors of human sulfhydryl oxidase ALR. P55789. inhibition, % (test concentration not listed). actives 3.8% (n = 290,000). purified ALR, DTT oxidation, H2O2 HRP-luminol luminescence;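 active = mean replicate inhibition above about 79%, with every replicate also reaching it, limit read from the data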
# Target sequence (P55789 whole entry, looked up): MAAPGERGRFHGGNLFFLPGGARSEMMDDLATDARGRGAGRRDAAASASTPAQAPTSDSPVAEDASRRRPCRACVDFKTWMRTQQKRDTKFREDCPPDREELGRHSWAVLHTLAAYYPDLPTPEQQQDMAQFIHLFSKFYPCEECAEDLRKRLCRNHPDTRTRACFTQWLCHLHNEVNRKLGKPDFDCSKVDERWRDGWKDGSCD
# PfM18AAP inh – PfM18AAP enzyme inhibition; inhibition, % at 7.35 µM; AID 1822; actives 1.2% (n = 290,000); recombinant PfM18AAP, H-Glu-NHMec fluorogenic cleavage;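 active = inhibition above the campaign mean inhibition over all tested compounds plus 3 SD, cut at about 28% in these data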
# Cardio protect – modulators protecting cardiomyocytes from myocardial damage; protection from H2O2 cell death, % at 20 µM; H9c2 cardiomyocytes, H2O2 injury protection, ATPLite, 2 h; AID 588492; actives 0.63% (n = 360,000);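 active = compounds giving at least 50% protection of heart cells from peroxide-induced death in the single-dose screen, raw or plate-pattern-corrected value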
# PfGluPho inh – PfG6PD (Plasmodium falciparum) enzyme inhibition | PfGluPho enzyme, NADPH resazurin-diaphorase fluorescence | inhibition, % at 20 µM | actives 0.78% (n = 350,000) | AID 504690;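 active = inhibition reaching at least a set limit at 20 µM in the primary screen, cut at about 59% in these data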
# PHOSPHO1 block – PHOSPHO1 (human) inhibition. AID 1565. inhibition, % at 13.3 µM. actives 1.1% (n = 290,000). Q8TCT1. recombinant PHOSPHO1, absorbance phosphatase assay; in the data active = inhibition above about 60%
# Target sequence (Q8TCT1 whole entry, looked up): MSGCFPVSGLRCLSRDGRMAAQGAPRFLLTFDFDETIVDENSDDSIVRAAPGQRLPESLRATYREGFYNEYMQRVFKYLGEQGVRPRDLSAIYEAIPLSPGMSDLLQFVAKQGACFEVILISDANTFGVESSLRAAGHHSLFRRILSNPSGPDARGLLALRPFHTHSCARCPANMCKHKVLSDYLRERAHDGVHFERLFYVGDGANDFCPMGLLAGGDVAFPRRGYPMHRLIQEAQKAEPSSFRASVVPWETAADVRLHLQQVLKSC
# A number is an active result; – = inactive; · = no result given. A selection: hits, their analogues and other compounds. The true share with any hit is near 5.6%.
SMILES,ALR H2O2 inh,PfM18AAP inh,Cardio protect,PfGluPho inh,PHOSPHO1 block
CC(=O)Nc1ccc(SCC(=O)NCC2(N3CCCCC3)CCCCC2)cc1,99,·,–,–,·
Cc1nn(-c2ccccc2)c(C)c1C(=O)OCC(=O)Nc1ccccc1F,–,·,–,–,·
COc1ccc(OCC(=O)N/N=C/c2cccc3cccnc23)cc1,–,–,68,–,–
C=CC[n+]1c(-c2ccc(C)cc2)csc1Nc1c(C)n(C)n(-c2ccccc2)c1=O,99,–,–,–,–
N#Cc1c(-c2cccs2)nc(SCc2ccc(Cl)cc2)[nH]c1=O,·,–,–,–,–
CCn1c(-c2cc(-c3ccc(C)c(C)c3)nc3ccccc23)n[nH]c1=S,–,–,·,·,–
CCOC(=O)Nc1sc(=S)n(C)c1C,93,–,–,–,–
CC(C)n1cc(C(=O)N2CCCC(N3CCN(c4cccc(Cl)c4)CC3)C2)cn1 (stereo not given),89,–,–,–,–
Cc1ccc(Sc2ncccc2C(=O)NCC(c2ccc(F)cc2)N2CCOCC2)cc1C (stereo not given),–,·,–,–,·
COCCn1c(C)cc(C(=O)CSc2nncn2-c2ccccc2)c1C,–,–,–,–,95
N#Cc1ccc(CN2CCN(CC(=O)NCCc3ccc(Cl)cc3Cl)CC2)cc1,–,–,–,–,–
Cc1ccc(CN2CCSc3ccc(C(=O)N4CCOCC4)cc32)cc1,99,–,–,–,–
CCc1ccc(-n2cccc2/C=C2/C(=N)N3C(=NC2=O)SN=C3S(C)(=O)=O)cc1,–,–,–,–,–
N=C1/C(=C\c2ccc(SCc3ccco3)o2)C(=O)N=C2SC=NN12,–,–,–,–,–
O=C(N/N=C1\CCCc2c1[nH]c1ccc(Cl)cc21)c1ccncc1,–,·,–,–,·
Oc1c(C(c2cccs2)N2CCOCC2)sc2ncnn12 (stereo not given),–,–,–,–,–
CCOc1ccccc1C(=O)NCC(=O)OCC(=O)c1c(N)n(C)c(=O)n(C)c1=O,·,·,–,–,·
COc1ccc(N2CCN(C(=O)CCN3C(=O)C4C5C=CC(C5)C4C3=O)CC2)cc1 (stereo not given),–,–,–,–,–
CCCn1cnc2cc(NCc3ccccc3O)ccc21,99.4,–,–,–,–
CCOc1ccc2[nH]c(=O)c(CN(Cc3ccccc3)C(=O)N3CCCC3)cc2c1,–,–,–,–,73.7
Cc1cc(Oc2ccc(=O)n(C)n2)nc(=S)[nH]1,–,28,·,·,–
CC(=O)Nc1cc2c(cc1Cl)-c1ccccc1C2O (stereo not given),·,·,–,–,·
CC(C)(C)c1ccc(-c2n[nH]c(=S)n2C2CCCC2)cc1,–,–,–,–,90.9
COc1ccc(OCCCC(=O)Nc2cc(Cl)ccc2-n2cncn2)cc1,–,·,–,–,·
NC(=O)COc1ccc(NC(=O)CC23CC4CC(CC(C4)C2)C3)cc1,·,–,–,–,–
SMILES,ALR H2O2 inh,PfM18AAP inh,Cardio protect,PfGluPho inh,PHOSPHO1 block
CC(C)(O)C(=O)NNC(=S)NCc1ccco1,–,42.1,–,–,–
COc1ccc(Cl)cc1NC(=S)NNC(=O)c1cccnc1,89,–,–,–,–
COc1ccccc1/C=C/C(=O)NCC(=O)N=Nc1c(O)[nH]c2ccccc12,–,–,–,–,–
CCOc1ccc(C(=O)CN2CCN(S(=O)(=O)c3ccc(F)cc3)CC2)cc1,–,–,–,–,–
CCCCn1c(NC(=O)c2ccccc2)nc2ccccc21,–,–,81.2,–,–
COc1cc(C(=S)N2CCCC2)ccc1O,94,–,–,–,–
C=CCn1c(O)c2ccc(C(=O)N=NC(=O)COc3ccc(OC)cc3)cc2c1O,–,–,–,–,·
CC(C)CC(C(=O)NC1CCCC1)N(Cc1cccs1)C(=O)c1snc(C(N)=O)c1N (stereo not given),·,–,–,–,–
O=C(NCc1ccccc1Cl)c1csc(COCCO)n1,·,·,–,·,·
CCOC(=O)N1CCC(N2C(=O)c3ccccc3C2Nc2cc(Cl)c(OC)cc2OC)CC1 (stereo not given),–,–,–,–,–
COc1cc(C(=O)O)ccc1O,–,–,–,–,–
COc1ccc(NC(=O)N2c3ccc(OC)cc3C(C)=CC2(C)C)cc1,–,–,–,–,–
O=C(O)COc1ccc(/C=N/n2c(COc3ccccc3)nc3ccccc3c2=O)cc1,–,–,–,–,–
O=C(CCN1C(=O)C2C3C=CC(C3)C2C1=O)N1CCN(c2ccc(F)cc2)CC1 (stereo not given),97,–,–,–,–
CCOC(=O)c1cc2c(=O)n3cccc(C)c3nc2n(Cc2ccco2)c1=NC(=O)c1ccccc1,89.4,–,–,–,–
COc1ccccc1NS(=O)(=O)c1cc([N+](=O)[O-])ccc1N/N=C/c1c[nH]c2ccccc12,99,–,–,–,–
COc1ccc(N2CCN(c3nc4ccc(C)cn4c(=O)c3C=O)CC2)cc1,80.9,–,–,–,–
Cc1cnc(C)c(Nc2nc(C(N)Cc3ccc(C(F)(F)F)cc3)cs2)n1 (stereo not given),·,·,–,·,·
Cc1ccccc1OCC(=O)OC(C)C(=O)NC1CCCC1 (stereo not given),–,·,–,–,·
COC(=O)c1cccc(N2C(=O)c3ccccc3S2(=O)=O)c1,·,–,–,–,92
COc1ccc(N(C(=O)c2cnccn2)C(C(=O)NC2CCCCC2)c2ccc(O)cc2)cc1 (stereo not given),–,–,–,–,–
O=C(Nc1ccc(CN2CCOCC2)cc1)c1ccco1,77,–,–,–,·
C=CCc1ccccc1OCC(=O)N/N=C/c1ccc(OC(C)=O)cc1OC(C)=O,–,–,73,–,–
CCOc1ccc2nc(SC3CC(=O)N(c4ccc(C)cc4)C3=O)sc2c1 (stereo not given),–,–,–,–,84
CSCCC(NC(=O)c1ccccc1Cl)C(=O)N1CC(C)OC(C)C1 (stereo not given),–,·,–,–,·
SMILES,ALR H2O2 inh,PfM18AAP inh,Cardio protect,PfGluPho inh,PHOSPHO1 block
CN1C(=O)/C(=C/c2cccc([N+](=O)[O-])c2)C(=O)N1c1ccccc1,98,–,–,–,–
COc1cccc(NC(=O)c2cc(OC)c(OC)c(OC)c2Br)c1,97,–,–,–,–
O=C(O)c1cc(NCc2cccs2)ccc1N1CCOCC1,98,–,–,–,–
CC1=NN2C(=N)/C(=C\c3ccc(SCc4ccccc4)o3)C(=O)N=C2S1,·,–,–,–,94
CSc1ncnc2c1ncn2CCCNCCCN1CCCC1=O,·,·,–,–,·
Clc1ccc(-c2nc3ccncc3[nH]2)cc1,98.7,29.1,–,–,–
NC(=O)C1(N2CCCCC2)CCN(C(=O)CSc2nc3ccccc3s2)CC1,·,–,–,–,–
COc1cccc(C2Nc3ccccc3NC3=C2C(=O)CC(C)(C)C3)c1 (stereo not given),98.2,–,–,–,–
Cc1cccc(NS(=O)(=O)c2cc(C(=O)N3CCCCCC3)ccc2C)c1,–,–,–,–,–
O=C1c2ccccc2CC1Sc1nnc(-c2ccccn2)o1 (stereo not given),·,–,–,–,69
COc1ccccc1NC(=O)CSc1nc(O)cc(=O)[nH]1,98,–,–,–,–
CC(C)(C)c1nnc2sc(SCC(=O)c3cccs3)nn2c1=O,98.3,–,–,–,–
